Among all 2,100 compounds or so, about 670 (32%) were called active. Inconclusive results (about 50%) are left out. Some of the results follow. A number with no mark means an inactive call. Calls follow the shape of the dose curve; as a rule, active = well fitted inhibition curve with a large enough effect; inconclusive = small, poorly fitted or top-dose-only effect; inactive = no such curve, though single readings can be large or run the other way.
% is scaled to controls: 0 for no effect and ±100 for the full control effect; potency is read from the fitted curve at half-maximal effect.

This experiment is described as follows: CMV-Luciferase Counterscreen for Inhibitors of ATXN expression. Also: nearly all actives have a fitted effect of over 55% in size. Particulars: HEK-293 CMV-luciferase reporter, luminescence, 24 h; series mostly up to 57.5 µM. The text has this: PI: Daniel Scoles Ph.D. University of Utah School of Medicine, Salt Lake City, Utah MLPCN Grant: NS073009 Spinocerebellar ataxia type 2 (SCA2) is a multisystem neurodegenerative disease caused by a dominantly acting mutation leading to expansion of a polyQ domain in the ataxin-2 protein (ATXN2). SCA2 patients develop progressive ataxia and later lose function in other neuronal systems. Prominent parkinsonian signs develop in some patients. Like many neurodegenerative disorders, no symptomatic or disease-modifying treatments are known. The primary objective of the proposed research is to identify compounds inhibiting ATXN2 expression and to test them for efficacy in SCA2 mouse models. We have developed a cell-based assay paired with an in vivo mouse model using identical luciferase expression constructs. This approach takes advantage of an ATXN2-luciferase transgene, with the luciferase gene flanked by the upstream and downstream portions of the ATXN2 gene. Here we describe a 5-7 dose quantitative high thoroughput screen (qHTS) for compounds lowering ATXN2 expression. We screened the NIH Molecular Libraries Small Molecule Repository (MLSMR) and NCGC's mechanistically annotated (MIPE) and drug repurposing (NPC) collections of compounds for lowering expression of an ATXN2-luciferase reporter in HEK-293 cells. The assay is a multiplexed cell viability assay to ensure target reduction in the absence of cytotoxicity. Secondary qHTS assays included a CMV-luciferase reporter expressed in HEK-293 cells as well as a biochemical assay using recombinant luciferase to detect inhibitors of the reporter enzyme. Compounds that inhibit ATXN2 expression but is not cytotoxic were selected for confirmatory and secondary screens.
PROTOCOL TABLE (as described by Inglese J, Shamu CE and Guy RK. 2007) SEQUENCE No. (e.g., 1, 2, 3, etc.); PARAMETER (e.g., Cells, Incubation, Reagent, etc.); VALUE; DESCRIPTION. 1; Cells; 4 uL; white, solid bottom, 1536-well Greiner assay plate. 2; Incubation; 2 hr; 37 degree C in 5% humidified CO2. 3; Compounds; 23 nL; Kalypsis pintool (Wako USA) equipped with a 1536-well pin head. 4; Incubation; 24 hr; 37 degree C in 5% humidfified CO2. 5; Reagent; 1 uL; Gly-Phe-7-Amino-4-trifluoromethylcoumarin. 6; Incubation; 30 min; 37 degree C in 5% humidfified CO2. 7; Detection; Fluorescence; Viewlux plate reader (PerkinElmer). 8; Reagent; 3 uL; SteadyGlo luciferase solution (Promega). 9; Incubation; 5 min; room temperature. 10; Detection; Luminescence; ViewLux plate reader (PerkinElmer). NOTES (numbers refer to Sequence numbers above) 1. HEK-293 cells expressing CMV-luciferase reporter (designated as SC cells) were suspended in phenol-red free DMEM and dispensed in assay plates using a Multidrop Combi dispenser (Thermo Fisher Scientific). 2. Assay plates were incubated. Evaporation was prevented by covering assay plates with metal lids containing holes to allow gas diffusion. 3. Compounds were added in a dose response manner with the final concentrations of 57, 11.4, 2.28, 0.46, 0.091, 0.018, 0.0037 uM. Vehicle-only plates, with DMSO being pin-transferred to columns 5-48, were inserted uniformly at the beginning and the end of each library to monitor and record any shifts in assay performance. 5. 125 uM Gly-Phe-7-Amino-4-trifluoromethylcoumarin (MP Biomedicals) working concentration was used at a final concentration of 25 uM. 7. To assess cell viability; the assay plates were read using the ViewLux high-throughput CCD imager (PerkinElmer), wherein single end-point fluorescence measurement was acquired (excitation 405/10; emission 540/25 nm). 8. Detection reagent SteadyGlo Luciferase (Promega) was added to the assay plate. 10. Luminescence is then measured on the ViewLux imager equipped with a clear emission filter using a 2 sec exposure. […]
With `COc1ccc(CC(=O)Nc2nc(-c3ccc(F)c(F)c3)cs2)cc1OC`, the Potency is 6.31 µM (active).

As to `O=C(COc1ccc(Br)cc1CO)Nc1ccc(S(=O)(=O)N2CCCCC2)cc1`, the Potency is 17.8 µM (active).

As for `CCN(CC)c1ccc(/C=N/NC(=O)Cc2cccs2)c(O)c1`, the Potency is 2.82 µM (active).

As for `O=C(N/N=C\c1c(O)ccc2ccccc12)c1ccc(S(=O)(=O)N2CCCCC2)cc1`, the Potency was 1.12 µM (active).

Take `O=C(/C=C/Nc1ccc(S(=O)(=O)Nc2ncccn2)cc1)c1ccc(Cl)c(Cl)c1`: the Potency result is “inactive”.

As for `O=C(Nc1c(Cl)cccc1Cl)Oc1cccc2cccnc12`, the Potency is 10 µM (active).

As for `Cc1cc(NC(c2cccnc2)c2ccc3cccnc3c2O)no1` (centres undefined), the Potency was 3.98 µM (active).

On to `CCN(CC)c1ccc(/C=N/NC(=O)CCC(=O)NCc2ccccc2)c(O)c1`, for which the Potency is 3.16 µM (active).

Take `CC(C)CC(=O)NC(=S)NNC(=O)c1ccc(NC(=O)C2CCCCC2)cc1`: the activity change, negative = inhibition was 8.7% [at 11.4 µM].

In the case of `COc1ccc(Nc2c3ccccc3nc3ccccc23)cc1`, the Potency is 10 µM (active).

For the compound `NS(=O)(=O)c1ccc(CCNC(=O)COC(=O)/C=C/c2cc(Br)ccc2F)cc1`, the activity change, negative = inhibition is -4.52% [at 11.4 µM].

Turning to `CC(C)Nc1nc(-c2ccccn2)nc(-c2ccccc2)c1C#N`, the Potency entry was “inactive”.

In the case of `COc1cc(C(=O)NCc2ccncc2)cc(Br)c1OCc1ccccc1`, the Potency is 3.98 µM (active).

For `O=C(C1CC(=O)N(c2ccc3c(c2)OCCO3)C1)N1CCN(c2ccccc2)CC1` (centres undefined), the activity change, negative = inhibition was -8.65% [at 11.4 µM].

As to `COc1ccc(CNc2ncnc3c2[nH]c2ccccc23)cc1`, the Potency is 2.82 µM (active).

In the case of `O=C(CN(c1cccc(Br)c1)S(=O)(=O)c1ccccc1)N/N=C/c1cc([N+](=O)[O-])ccc1O`, the Potency is 10 µM (active).

With `COc1ccc(C(=O)/C=C/c2cccc(OCc3ccccc3)c2)cc1CSCC(=O)O`, the activity change, negative = inhibition was -3.73% [at 11.4 µM].

With `O=C(N/N=C\c1c(O)ccc2ccccc12)c1ccc(Cn2cccn2)o1`, the Potency is 0.891 µM (active).

For `CCC(=O)NC(c1ccc(C)cc1)c1cc([N+](=O)[O-])c2cccnc2c1O` (centres undefined), the Potency is 7.08 µM (active).

In the case of `COC(=O)c1ccc(C(=O)Nc2cc(Cl)ccc2Cl)cc1NC(=O)c1ccc(N(C)C)cc1`, the activity change, negative = inhibition is -1.02% [at 11.4 µM].

As for `NC(c1csc(Nc2nccc(C(F)(F)F)n2)n1)C1CCCCC1` (centres undefined), the activity change, negative = inhibition was 13.2% [at 11.4 µM].

Regarding `CC(C)(C)OC(=O)NNc1c2ccccc2nc2ccccc12`, the Potency is 2.24 µM (active).

Turning to `CN1C/C(=C/c2cccnc2)C(=O)/C(=C/c2cccnc2)C1`, the activity change, negative = inhibition was -8.05% [at 11.4 µM].

Consider `C/C(=N\NC(=O)CN(c1ccccc1)S(C)(=O)=O)c1ccccc1O`, for which the Potency was 12.6 µM (active).

As to `CC(C)(C)c1ccc(OCCn2nc(C(=O)O)c3ccccc3c2=O)cc1`, the Potency result was “inactive”.

Regarding `CCCC(=O)NC(c1ccc(OC)c(OC)c1)c1cc(Cl)c2cccnc2c1O` (centres undefined), the Potency was 4.47 µM (active).

For `COc1ccc(CC(=O)Nc2nc(-c3ccc(OC)c(OC)c3)cs2)cc1OC`, the Potency is 3.55 µM (active).

On to `O=C(N/N=C/c1ccc(O)cc1O)c1ccc(NC(=O)C2CCCCC2)cc1`, for which the Potency was 12.6 µM (active).

For `O=C(CN1C(=O)c2ccccc2S1(=O)=O)c1ccc(Cl)cc1Cl`, the Potency is 1 µM (active).

The values above are taken from PubChem BioAssay AID1745847 (National Center for Advancing Translational Sciences (NCATS), 2022).
